Seven compounds from PubChem BioAssay (NCATS) can be followed below.

Results filed as inconclusive are left out. The source made the active and inactive calls. Unless noted, calls follow the shape of the dose curve; as a rule, active = well fitted curve in either direction with a large enough effect (not every such curve was filed as active); inconclusive = small, poorly fitted or top-dose-only effect, or another doubt; inactive = flat fitted curve, though single readings scatter. Bounds are passed on as bounds.

Experiment [1] concerns the target Lysosomal acid glucosylceramidase (Homo sapiens) (UniProt P04062). The experiment in a line: Glucocerebrosidase-p2 (AID 348; in the data active = potency below about 10 µM; also: potency is read from the fitted curve at half-maximal effect). Conditions: purified GBA, blue fluorogenic substrate, 40 min. A digest of the protocol: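 Normal human glucocerebrosidase (0.2 nM) with blue fluorogenic substrate (80 uM final) in citrate/phosphate pH 5.9 with 10mM sodium taurocholate, 0.01% tween-20; 40 min RT, NaOH/glycine stop; fluorescence Ex 365/Em 440; AC50 from a titration from 0.6 nM upwards.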

Experiment [2] in a line: AP1 Signaling Pathway (AID 357).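 Also: ME-180 reporter cells stimulated with EGF at its EC50 level; % is scaled to controls: 0 for no effect and ±100 for the full control effect.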 Conditions: ME-180 AP-1-bla reporter, EGF-induced, beta-lactamase ratio, 5 h; at 7.69 µM (top of the series) unless noted. A digest of the protocol:
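In this screen, ME-180 cells in Opti-MEM with 0.5% dialyzed FBS received EC50 EGF and compound titrations for 5 h. AP-1 reporter beta-lactamase was detected via CCF4 ratio, giving AC50 for positive and negative modulators.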

The target of experiment [3] is Cytochrome P450 1A2 (Homo sapiens) (UniProt P05177). The experiment in a line: p450-cyp1a2 (AID 410; calls by dose curve; also: potency is read from the fitted curve at half-maximal effect;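 as to activity change, negative = inhibition: -100% = full effect of reference inhibitor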). The following applies: recombinant CYP1A2, luciferin-ME demethylation, luminescence; series mostly up to 57 µM. A digest of the protocol: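 20nM CYP1A2, 100uM Luciferin-ME (=Km), 100mM KPO4; cpd 10 min RT; +NADPH regen, 60 min RT; stop/detect 20 min; luminescence. Normalized to furafylline 57 uM = full inhibition.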

A short description of experiment [4]: NFAT Signaling Pathway (AID 444).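 Also: carbachol stimulus at about its EC50 of 1 µM final; % is scaled to controls: 0 for no effect and ±100 for the full control effect.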 The following applies: Jurkat NFAT-bla M1, carbachol, beta-lactamase ratio, 5 h; at 7.69 µM (top of the series) unless noted. A digest of the protocol: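 Jurkat cells with NFAT-driven β-lactamase reporter and co-expressed M1 receptor, stimulated with carbachol (final 1 uM, ~EC50), compound titration, 5 h at 37 °C. CCF4 loaded 1 h at RT; 460/530 nm ratio gave %activity and AC50.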

Experiment [5] can be described thus: Stat Signaling Pathway (AID 446).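 Also: ME-180 cervical cancer cells given 40 pM IL-6 alongside compound; SIE-controlled beta-lactamase reporter measured as 460/530 nm FRET emission ratio; % is scaled to controls: 0 for no effect and ±100 for the full control effect.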 The following applies: ME-180 (cervical carcinoma) SIE beta-lactamase reporter, IL-6 stimulated, 5 h; at 7.69 µM (top of the series) unless noted. In outline: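 Emission at 460 and 530 nm (excitation 405 nm) reports SIE-controlled beta-lactamase in ME-180 cells. Cells received compound with 40 pM IL-6 for 5 hrs at 37 C; data scaled between 300 pM IL-6 and 125 nM JAK-inhibitor controls.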

Experiment [6] deals with Glucocorticoid receptor (Homo sapiens) (UniProt P04150). The experiment in a line: GR-EFC Redistribution (AID 451; calls by dose curve; also: potency is read from the fitted curve at half-maximal effect). The following applies: CHO-K1 GR-EFC translocation, beta-gal luminescence, 2 h. A digest of the protocol: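 CHO-K1 cells expressing nuclear EA and GR-ED fragments of b-gal; compounds titrated up to 46 uM final, 2 h at 37 C. GR nuclear translocation read as complemented b-gal luminescence after 1 h RT detection.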

Experiment [7] addresses Mitogen-activated protein kinase 10 (Mus musculus) (UniProt Q61831). The experiment in a line: JNK3 AlphaScreen Assay (AID 530).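 Also: kinase came from lysate of stimulated human HepG2 cells; signal reports phosphorylation of biotinylated GST-cJun 1-79 at Ser73 with 10 µM ATP; % is scaled to controls: 0 for no effect and ±100 for the full control effect.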 Conditions: JNK3 lysate, c-Jun phosphorylation; series mostly up to 57.1 µM. A digest of the protocol: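 HepG2 lysate (IL-1b/TNFa pre-activated) + biotin-GST-cJun 1-79 + anti-pSer73 cJun; cpd titration, 15 min RT; ATP 10 uM start; Tris pH 7.6, MgCl2, DTT, vanadate; beads in EDTA buffer; AlphaScreen.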
In general terms: Bead proximity is the source of the signal in Alpha formats.

In experiment [8] the target is Cytochrome P450 3A4 (Homo sapiens) (UniProt P08684). The experiment in a line: qHTS Assay for Activators of Cytochrome P450 3A4 (AID 885; active = well fitted curve in the direction sought with a large enough effect; an effect the other way counts as inactive or inconclusive; also: nearly all actives have a fitted effect of over 65% in size). Conditions: recombinant CYP3A4, Luciferin-PPXE luminescence, 60 min; series mostly up to 57.1 µM. A digest of the protocol: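 Activators are scored by enhanced luminescence from CYP3A4 conversion of luciferin-PPXE (25uM, equal to KM) to luciferin, after 60 min at RT with an NADPH-regenerating system.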
Background: Quantitative high-throughput screening tests each substance at several concentrations.

The nature of experiment [9]: qHTS Assay for Lipid Storage Modulators (AID 1519; calls by dose curve). The following applies: Drosophila S3 cells, BODIPY lipid droplet/cell ratio, laser cytometry, cells loaded with oleic acid; for activity change, negative = inhibition: at 57.5 µM (top of the series). A digest of the protocol: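 Cells seeded at 5,000 per well were treated with compounds over a concentration series and loaded with oleic acid (400 uM, as added). Lipid droplet fluorescence (488 nm excitation, 500-530 nm channel) was read by laser-scanning cytometry and normalized to 20 uM Triacsin C.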

Experiment [10] in a line: Primary qHTS for small molecule stabilizers of the endoplasmic reticulum resident proteome: Secreted ER Calcium Modulated Protein (SERCaMP) assay (AID 1508630; active = well fitted curve in the direction sought with a large enough effect; an effect the other way counts as inactive or inconclusive; also: % is scaled to controls: 0 for no effect and ±100 for the full control effect). The following applies: SH-SY5Y GLuc-SERCaMP (Gaussia luciferase released on ER calcium loss) secretion, thapsigargin, luminescence; series mostly up to 38.4 µM. In outline:
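The SH-SY5Y reporter protocol was run at 3 concentrations up to 38.3 uM (primary) or 11 concentrations (follow-up): 16 h compound, 100 nM thapsigargin for 4 h, then extracellular luciferase luminescence.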

In experiment [11] the target is 3',5'-cyclic-AMP phosphodiesterase 4B (Homo sapiens) (UniProt Q07343). As to the kind of experiment: qHTS Assay for Inhibitors of PDE-IV (AID 607; active = well fitted activation curve with a large enough effect in the main read-out, with a control signal flat, not every such curve was filed as active; also: % of control where 0% means no effect). Conditions: HEK293 ACTOne CNG channel cells, membrane potential fluorescence; series mostly up to 22.9 µM. In outline:
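The readout is membrane depolarisation from a cAMP-sensing CNG channel, detected with a potential dye at ex 535/em 590. Cells were HEK293-derived (endogenous PDE-IV) at 1000 cells/well, titrated up to 22.9 uM final.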

Experiment [12] deals with Glucocorticoid receptor (Homo sapiens) (UniProt P04150). As to the kind of experiment: GR-GFP Redistribution (AID 450;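 active = compounds whose dose series gives a full or clear partial fitted curve of increased nuclear translocation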; also: potency is read from the fitted curve at half-maximal effect). The following applies: U2OS GR-GFP nuclear translocation, laser cytometry, 2 h.
The nature of experiment [13]: Confirmation and Secondary Assay for Modulators of Hemoglobin Beta Chain Splicing at IVS2 654 locus (AID 910; active = well fitted curve in the direction sought with a large enough effect; an effect the other way counts as inactive or inconclusive;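 also: HeLa cells stably carrying EGFP split by mutant beta-globin IVS2-654 intron; % of control where 0% means no effect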). Conditions: HeLa EGFP-654 splicing reporter, GFP fluorescence, 48 h; series mostly up to 38.3 µM. In outline:
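HeLa cells stably expressing EGFP interrupted by β-globin IVS2-654 intron, seeded overnight in Opti-MEM/2% FCS, then treated 2 days at 37 °C. Restored splicing read as total peak GFP intensity per well by laser scanning cytometry (488 nm excitation, 500–520 nm emission); 500 nM antisense PNA as control.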

Experiment [14] is described as follows: Confirmation and Secondary Assay for Modulators of Hemoglobin Beta Chain Splicing at IVS2 705 locus (AID 930; active = well fitted curve in the direction sought with a large enough effect; an effect the other way counts as inactive or inconclusive;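 also: HeLa cells stably expressing the EGFP-705 splicing reporter; GFP fluorescence per well restored by corrected splicing of the IVS2-705 intron in EGFP; % of control where 0% means no effect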). The following applies: HeLa EGFP-705 splicing reporter, GFP fluorescence, 48 h; series mostly up to 38.3 µM. In outline:
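HeLa IVS2-705 EGFP reporter cells, 500/well, compound 2 d at 37C; correct splicing yields fluorescent EGFP. Control: 500 nM antisense PNA. Read-out: total peak GFP intensity.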

Experiment [15] concerns the target Ubiquitin carboxyl-terminal hydrolase 1 (Homo sapiens) (UniProt O94782). The experiment in a line: Inhibitors of USP1/UAF1: Pilot qHTS (AID 504865; active = well fitted curve in the direction sought with a large enough effect; an effect the other way counts as inactive or inconclusive;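 also: rhodamine fluorescence freed from ubiquitin-rhodamine substrate followed over time; top concentration of the series differs between compounds; % is scaled to controls: 0 for no effect and ±100 for the full control effect; nearly all actives have a fitted effect of over 35% in size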). The following applies: purified USP1/UAF1, Ub-rhodamine cleavage fluorescence; series mostly up to 54.9 µM. A digest of the protocol: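 1nM USP1/UAF1 + cpd, 15 min RT; start w/ Ub-Rho 150nM final; kinetic FL 480/540 nm, 6 reads q60 s. Buffer 50mM HEPES pH 7.8, 0.5mM EDTA, 1mM TCEP, 0.01% Tween-20, 0.1 mg/ml BSA.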

Experiment [16] has as its target Cytochrome P450 2D6 (Homo sapiens) (UniProt P10635). The experiment in a line: qHTS Assay for Inhibitors and Substrates of Cytochrome P450 2D6 (AID 891; active = well fitted curve in the direction sought with a large enough effect; an effect the other way counts as inactive or inconclusive; also: potency is read from the fitted curve at half-maximal effect; nearly all actives have a fitted effect of over 60% in size). The following applies: recombinant CYP2D6, luciferin-ME EGE luminescence; series mostly up to 57.1 µM. In outline: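 Luminescent read-out of luciferin formed by 5 nM human CYP2D6 demethylating 30 uM Luciferin-ME EGE (Km level) over 60 min at room temperature after NADPH regeneration addition. Data normalized to full inhibition by 1.43 uM quinidine.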

Setting [17] is: measured here: cell count channel max response.
Where [18] appears, read: measured here: lipid channel max response.

Chain of Glucocorticoid receptor (Homo sapiens) (P04150 whole entry, looked up, the tested form may be a part): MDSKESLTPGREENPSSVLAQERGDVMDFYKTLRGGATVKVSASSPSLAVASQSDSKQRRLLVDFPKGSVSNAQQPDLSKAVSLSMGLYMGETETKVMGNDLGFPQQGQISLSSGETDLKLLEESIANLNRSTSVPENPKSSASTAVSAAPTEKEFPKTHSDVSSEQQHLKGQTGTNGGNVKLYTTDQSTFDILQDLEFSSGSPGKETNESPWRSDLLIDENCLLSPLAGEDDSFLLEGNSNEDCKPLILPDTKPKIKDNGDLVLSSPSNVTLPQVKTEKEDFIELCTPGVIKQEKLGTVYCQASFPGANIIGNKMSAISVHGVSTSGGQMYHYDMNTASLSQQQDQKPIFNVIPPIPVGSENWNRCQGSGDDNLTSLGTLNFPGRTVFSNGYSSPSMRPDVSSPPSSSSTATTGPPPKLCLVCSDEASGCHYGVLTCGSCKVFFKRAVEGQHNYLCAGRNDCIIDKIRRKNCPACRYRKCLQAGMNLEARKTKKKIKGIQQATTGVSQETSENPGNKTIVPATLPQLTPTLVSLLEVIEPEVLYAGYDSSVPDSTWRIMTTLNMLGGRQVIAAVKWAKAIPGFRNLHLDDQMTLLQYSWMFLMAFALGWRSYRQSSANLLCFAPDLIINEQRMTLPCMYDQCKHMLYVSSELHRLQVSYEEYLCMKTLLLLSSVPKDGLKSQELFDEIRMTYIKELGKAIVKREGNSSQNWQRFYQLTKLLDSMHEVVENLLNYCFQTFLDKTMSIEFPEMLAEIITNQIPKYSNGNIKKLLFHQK
Chain of Cytochrome P450 1A2 (Homo sapiens) (P05177 whole entry, looked up): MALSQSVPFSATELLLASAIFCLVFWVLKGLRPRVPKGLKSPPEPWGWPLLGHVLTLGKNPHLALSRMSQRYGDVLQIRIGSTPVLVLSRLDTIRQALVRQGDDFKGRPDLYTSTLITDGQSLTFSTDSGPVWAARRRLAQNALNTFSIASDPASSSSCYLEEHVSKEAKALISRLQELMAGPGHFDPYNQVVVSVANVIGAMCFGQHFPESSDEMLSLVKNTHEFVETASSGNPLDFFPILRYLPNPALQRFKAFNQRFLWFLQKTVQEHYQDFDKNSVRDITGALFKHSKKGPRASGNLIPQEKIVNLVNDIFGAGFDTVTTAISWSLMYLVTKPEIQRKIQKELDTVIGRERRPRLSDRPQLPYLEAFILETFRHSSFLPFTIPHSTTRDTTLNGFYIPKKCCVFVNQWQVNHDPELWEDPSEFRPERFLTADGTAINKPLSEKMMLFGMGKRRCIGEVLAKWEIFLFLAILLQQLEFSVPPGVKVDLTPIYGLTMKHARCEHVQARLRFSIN
Chain of Lysosomal acid glucosylceramidase (Homo sapiens) (P04062 whole entry, looked up): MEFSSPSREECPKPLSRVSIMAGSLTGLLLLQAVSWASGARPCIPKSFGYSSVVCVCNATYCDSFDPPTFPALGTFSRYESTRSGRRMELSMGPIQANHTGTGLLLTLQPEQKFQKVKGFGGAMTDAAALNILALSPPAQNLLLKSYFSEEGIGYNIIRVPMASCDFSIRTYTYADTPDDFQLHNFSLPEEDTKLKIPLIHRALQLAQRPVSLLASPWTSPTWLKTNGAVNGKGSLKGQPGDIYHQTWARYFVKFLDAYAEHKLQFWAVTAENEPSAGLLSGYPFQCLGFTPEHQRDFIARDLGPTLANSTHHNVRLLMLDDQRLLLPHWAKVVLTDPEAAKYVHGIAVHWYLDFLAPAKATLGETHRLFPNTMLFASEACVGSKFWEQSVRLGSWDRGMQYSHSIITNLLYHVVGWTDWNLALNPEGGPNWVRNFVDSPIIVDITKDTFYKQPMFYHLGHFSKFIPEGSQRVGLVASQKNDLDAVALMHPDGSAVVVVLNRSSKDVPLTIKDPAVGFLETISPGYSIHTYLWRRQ
Chain of 3',5'-cyclic-AMP phosphodiesterase 4B (Homo sapiens) (Q07343 whole entry, looked up): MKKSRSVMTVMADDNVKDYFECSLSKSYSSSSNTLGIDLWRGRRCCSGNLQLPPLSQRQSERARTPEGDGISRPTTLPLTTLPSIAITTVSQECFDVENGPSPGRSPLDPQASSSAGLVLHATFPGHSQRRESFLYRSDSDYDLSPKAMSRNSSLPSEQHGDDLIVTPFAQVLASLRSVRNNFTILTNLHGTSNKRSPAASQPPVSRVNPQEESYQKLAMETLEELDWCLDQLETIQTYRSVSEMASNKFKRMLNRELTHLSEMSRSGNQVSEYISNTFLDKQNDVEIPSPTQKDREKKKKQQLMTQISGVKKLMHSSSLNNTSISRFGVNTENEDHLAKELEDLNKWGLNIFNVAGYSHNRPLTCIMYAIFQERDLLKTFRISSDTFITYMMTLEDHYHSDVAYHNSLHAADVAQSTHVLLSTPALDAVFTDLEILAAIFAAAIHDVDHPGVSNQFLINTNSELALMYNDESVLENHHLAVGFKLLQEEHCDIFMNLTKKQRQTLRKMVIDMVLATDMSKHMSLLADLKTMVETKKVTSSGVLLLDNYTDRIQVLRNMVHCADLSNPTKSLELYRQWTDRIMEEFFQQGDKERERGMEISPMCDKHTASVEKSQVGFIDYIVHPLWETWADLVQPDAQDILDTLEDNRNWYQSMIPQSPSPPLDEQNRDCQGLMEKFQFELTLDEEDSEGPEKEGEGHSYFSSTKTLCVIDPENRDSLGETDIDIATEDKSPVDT
Chain of Cytochrome P450 3A4 (Homo sapiens) (P08684 whole entry, looked up): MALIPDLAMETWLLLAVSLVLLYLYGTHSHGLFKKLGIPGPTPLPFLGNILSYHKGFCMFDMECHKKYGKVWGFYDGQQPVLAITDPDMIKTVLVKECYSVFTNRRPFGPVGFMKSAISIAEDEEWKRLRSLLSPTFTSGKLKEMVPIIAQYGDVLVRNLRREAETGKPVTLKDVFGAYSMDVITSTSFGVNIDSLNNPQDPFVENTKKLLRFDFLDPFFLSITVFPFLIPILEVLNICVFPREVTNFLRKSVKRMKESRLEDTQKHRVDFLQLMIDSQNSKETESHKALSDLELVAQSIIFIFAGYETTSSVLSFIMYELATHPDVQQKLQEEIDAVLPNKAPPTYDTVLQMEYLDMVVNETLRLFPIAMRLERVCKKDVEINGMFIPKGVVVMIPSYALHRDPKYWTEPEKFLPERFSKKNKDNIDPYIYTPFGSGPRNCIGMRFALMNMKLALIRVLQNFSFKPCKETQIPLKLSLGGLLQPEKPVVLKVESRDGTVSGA
Chain of Cytochrome P450 2D6 (Homo sapiens) (P10635 whole entry, looked up): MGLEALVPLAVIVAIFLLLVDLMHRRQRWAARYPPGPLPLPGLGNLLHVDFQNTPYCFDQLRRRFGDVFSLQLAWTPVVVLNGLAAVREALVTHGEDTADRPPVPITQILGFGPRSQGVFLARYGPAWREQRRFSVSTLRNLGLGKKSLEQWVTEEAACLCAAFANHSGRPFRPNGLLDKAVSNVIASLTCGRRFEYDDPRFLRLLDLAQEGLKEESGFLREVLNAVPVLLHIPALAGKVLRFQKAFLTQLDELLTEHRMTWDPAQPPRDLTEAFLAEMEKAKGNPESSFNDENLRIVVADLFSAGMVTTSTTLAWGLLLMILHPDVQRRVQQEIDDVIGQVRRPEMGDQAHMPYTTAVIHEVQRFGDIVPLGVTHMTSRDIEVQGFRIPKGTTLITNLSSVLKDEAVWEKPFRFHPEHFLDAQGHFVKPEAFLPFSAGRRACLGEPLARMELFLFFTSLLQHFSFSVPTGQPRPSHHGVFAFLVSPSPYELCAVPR
Chain of Ubiquitin carboxyl-terminal hydrolase 1 (Homo sapiens) (O94782 whole entry, looked up): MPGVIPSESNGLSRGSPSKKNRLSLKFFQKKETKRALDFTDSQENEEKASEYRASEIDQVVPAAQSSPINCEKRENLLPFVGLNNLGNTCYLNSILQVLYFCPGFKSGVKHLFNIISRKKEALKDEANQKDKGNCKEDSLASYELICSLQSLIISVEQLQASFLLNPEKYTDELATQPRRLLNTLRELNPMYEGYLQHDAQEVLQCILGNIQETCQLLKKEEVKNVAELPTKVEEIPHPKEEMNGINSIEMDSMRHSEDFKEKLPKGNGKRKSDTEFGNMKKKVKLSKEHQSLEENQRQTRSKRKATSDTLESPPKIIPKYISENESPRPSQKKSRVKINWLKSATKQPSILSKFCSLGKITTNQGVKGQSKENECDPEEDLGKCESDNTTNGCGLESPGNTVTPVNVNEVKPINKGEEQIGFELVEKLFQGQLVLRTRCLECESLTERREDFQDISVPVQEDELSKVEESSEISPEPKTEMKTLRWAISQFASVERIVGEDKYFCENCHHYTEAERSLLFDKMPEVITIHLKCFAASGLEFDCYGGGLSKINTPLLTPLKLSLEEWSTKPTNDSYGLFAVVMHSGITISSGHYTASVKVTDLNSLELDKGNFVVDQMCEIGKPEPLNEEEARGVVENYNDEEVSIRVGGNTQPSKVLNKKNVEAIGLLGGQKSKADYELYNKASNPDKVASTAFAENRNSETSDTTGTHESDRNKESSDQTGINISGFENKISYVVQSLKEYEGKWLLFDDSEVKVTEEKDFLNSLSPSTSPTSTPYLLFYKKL

As for `COc1ccc(NC(=O)N2CC[C@@]3(CCCN(C(=O)c4csnn4)C3)C2)cc1`, the Potency in experiment [1] was > 11.4 µM (inactive); in experiment [6], > 46 µM (inactive). For the same compound, the activity change, negative = inhibition is -1.53% (inactive) in experiment [2], 17.4% (inactive) in experiment [4] and 5.36% (inactive) in experiment [9]. In addition, the Potency entry in experiment [3], in experiment [8] and in experiment [10] was “inactive” throughout. Also, the activity, negative = inhibition in experiment [5] was 7.84% (inactive). Besides, the compound was classed as inactive in [7]. Besides, the max response in experiment [9] (setting [17]) turned out to be 14.7%; in [9] (setting [18]), 23.5%.
Consider `Cn1cccc1C(=O)N1CCC[C@@]2(CCN(c3ccccn3)C2)C1`, for which the Potency is > 11.4 µM (inactive) in [1] and 31.6 µM (active) in [3]. The activity change, negative = inhibition was 0.459% (inactive) in experiment [2], -3.64% (inactive) in [4] and 4.31% (inactive) in experiment [9]. In experiment [5], the activity, negative = inhibition is -2.5% (inactive). Moreover, the call in experiment [7] was inactive. Further, the Potency entry in [11], in [8] and in experiment [10] was “inactive” throughout. Moreover, the max response was 20% in [9] (setting [17]) and 28% in experiment [9] (setting [18]).
`Cn1cccc1C(=O)N1CCC[C@@]2(CCN(c3ccccc3)C2)C1`: the Potency in experiment [1] was > 11.4 µM (inactive); in experiment [3], 12.6 µM (active); in [6] it was > 46 µM (inactive). Also, the activity change, negative = inhibition was -3.25% (inactive) in experiment [2], -15.1% (inactive) in [4] and -1.47% (inactive) in experiment [9]. The activity, negative = inhibition in experiment [5] is -10.8% (inactive). In addition, the Potency result in experiment [11], in [8] and in [10] was “inactive” throughout. The max response in experiment [9] (setting [17]) came to 15.8%; in experiment [9] (setting [18]), 17.2%.
In the case of `CS(=O)(=O)N1CCC2(CC1)CN(c1cccc(-c3ccccc3)c1)C2`, the Potency was > 11.4 µM (inactive) in experiment [1], 5.01 µM (active) in experiment [3] and > 46 µM (inactive) in experiment [6]. Also, the results for the activity change, negative = inhibition in experiment [2], in experiment [4] and in experiment [9] were 6.38% (inactive), 9.12% (inactive) and -16.1% (inactive), respectively. In addition, the activity, negative = inhibition in experiment [5] was -14.9% (inactive). Moreover, the Potency result in experiment [11] and in experiment [10] was “inactive” each time. In addition, the max response in experiment [9] (setting [17]) is -11.7%; in [9] (setting [18]) it was -21%.
For `COCC(=O)N1CCC2(CC1)CCN(C(=O)Nc1ccc(OC)cc1)CC2`, the Potency in experiment [1] is > 11.4 µM (inactive); in [6], > 46 µM (inactive). For the same compound, the activity change, negative = inhibition was -6.71% (inactive) in experiment [2], 6.08% (inactive) in experiment [4] and 4.36% (inactive) in experiment [9]. Besides, the Potency entry in [3], in [11] and in experiment [10] was “inactive” in each case. In experiment [7], the compound was called inactive. Besides, the max response was 13.2% in experiment [9] (setting [17]) and 20.1% in [9] (setting [18]).
With `COc1ccccc1-c1nccc(NCc2cnc(C)cn2)n1`, the Potency was > 11.4 µM (inactive) in experiment [1], 12.6 µM (active) in experiment [3], > 46 µM (inactive) in [12] and > 46 µM (inactive) in experiment [6]. The values for the activity change, negative = inhibition in experiment [2] and in experiment [9] were 6.33% (inactive) and 11.7% (inactive), respectively. For the same compound, in experiment [5], the activity, negative = inhibition was 18.3% (inactive). Besides, the outcome in experiment [7], in [13] and in [14] was inactive. Also, the Potency entry in experiment [11], in [15] and in experiment [10] was “inactive” each time. Also, the max response in experiment [9] (setting [17]) was 16.8%; in [9] (setting [18]), 27.7%.
On to `O=C(c1ccco1)N1CCC[C@@]2(CCN(Cc3ccccc3)C2)C1`, for which the Potency in [1] was > 11.4 µM (inactive); in [6] it was > 46 µM (inactive); in experiment [16] it was 2 µM (active). Further, the activity change, negative = inhibition in experiment [2] is -5.26% (inactive); in [4] it was -3.82% (inactive); in [9] it was 2.21% (inactive). For the same compound, the Potency result in experiment [3], in experiment [11], in [8] and in experiment [10] was “inactive” each time. Besides, in [7], the compound was called inactive. For the same compound, the max response was -0.541% in [9] (setting [17]) and 7.17% in [9] (setting [18]).
